For eight molecules, Potency results are on record in PubChem BioAssay (Tox21).

Values joined by “and” are separate entries in the source; they are usually repeats but may differ in a detail not shown here. Equal values may be shown once. Inconclusive results are not listed. Active and inactive are the calls of the source. Unless noted, calls come from the whole dose curve.

The nature of assay [1]: Nuclear factor erythroid 2-related factor 2/antioxidant responsive element (Nrf2/ARE) small molecule agonists: qHTS cell viability counter screen in human keratinocytes (AID 1919968; active = well fitted curve in the direction sought with a large enough effect in the repeat runs; an effect the other way counts as inactive or inconclusive; note: nearly all actives have a fitted effect of over 55% in size; note: potency is the fitted concentration of half-maximal effect). The procedure, abridged:
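Parallel cytotoxicity read: KeratinoSens HaCaT cells, compound treatment 23 h, viability by CellTiter-Fluor fluorescence 1 h post-reagent.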
(qHTS replaces the single test concentration by a dilution series.)

Assay [2] is described as follows: Nuclear factor erythroid 2-related factor 2/antioxidant responsive element (Nrf2/ARE) small molecule agonists: luciferase reporter gene qHTS assay in human keratinocytes (AID 1919969). Note: nearly all actives have a fitted effect of over 35% in size. Note: potency is the fitted concentration of half-maximal effect.
The target in assay [3] is Gonadotropin-releasing hormone receptor (Homo sapiens) (UniProt P30968). Kind of assay: Human gonadotropin-releasing hormone receptor (GnRHR) small molecule agonists, calcium flux assay in GnRHR-HEK293 cells (AID 1920063). Note: nearly all actives have a fitted effect of over 35% in size. The procedure, abridged:
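Calcium flux, agonist mode, human GnRHR stably integrated in HEK293; dye 1 h at 37 C before compound; Ex/Em=480/540 kinetic read, 3 min; 15 concentrations, triplicate.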
A general note: Calcium assays in cells follow changes in intracellular calcium, usually with a dye or a luminescent sensor.

Assay [4] concerns the target KiSS-1 receptor (Homo sapiens) (UniProt Q969F8). Kind of assay: Human kisspeptin (KISS1R) small molecule agonists, calcium flux assay in KISS1R-HEK293 cells (AID 1920064; active = well fitted curve in the direction sought with a large enough effect in the repeat runs; an effect the other way counts as inactive or inconclusive). In a few lines:
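Triplicate 15-concentration series were applied to dye-loaded human KISS1R HEK293 cells, and agonist-evoked calcium fluorescence was captured for 3 min.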

Assay [5] can be described thus: G protein-coupled receptor (GPCR) small molecule agonists, calcium flux assay: HEK293 wild type cell line counter screen (AID 1920065). In a few lines: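 Non-specific calcium responders were flagged by adding DMSO-dissolved compounds to dye-loaded cells and reading 480/540 nm fluorescence each second for 3 min; ATP served as positive control.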
Assay [6] in a line: p53 small molecule agonists, cell-based qHTS assay with human liver microsomes (AID 1963577).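 Note: p53 response element beta-lactamase reporter cells with liver microsomes plus NADPH.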 The procedure, abridged:
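HLM-supplemented p53RE-bla reporter assay: 16 h compound exposure at 37 C, microsomes and NADPH each 0.5 mg/mL final, read by fluorescence intensity.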

The nature of assay [7]: p53 small molecule agonists, cell-based qHTS assay with rat liver microsomes (AID 1963578). The procedure, abridged: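 Quantitative HTS of the Tox21 10K library: p53RE-bla cells, rat liver microsomes plus NADPH at 0.5 mg/mL final each, 16 h at 37 C, beta-lactamase fluorescence detection.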
The nature of assay [8]: p53 small molecule agonists, cell-based qHTS assay with human liver microsomes: qHTS cell viability counter screen (AID 1963579). Note: nearly all actives have a fitted effect of over 45% in size. Note: potency is the fitted concentration of half-maximal effect. In a few lines: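 Viability of p53RE-bla cells is measured as CellTiter-Glo luminescence following a 16 h, 37 C incubation with compound, liver microsomes from human donors and NADPH.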
The nature of assay [9]: p53 small molecule agonists, cell-based qHTS assay with rat liver microsomes: qHTS cell viability counter screen (AID 1963580). Note: nearly all actives have a fitted effect of over 45% in size. The procedure, abridged:
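Cytotoxicity counter screen: intracellular ATP read by CellTiter-Glo luminescence in the p53 reporter wells. HCT-116 p53RE-bla cells were treated for 16 h at 37 C alongside rat liver microsomes and NADPH, each 0.5 mg/mL final.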

A short description of assay [10]: p53 small molecule agonists, cell-based qHTS assay (AID 1963582; active = well fitted activation curve with a large enough effect in the signal ratio in the repeat runs, not every such curve was filed as active; the % refers to the signal ratio; note: potency is the fitted concentration of half-maximal effect). The procedure, abridged:
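Beta-lactamase reporter cells (p53RE-bla) treated with compounds for 16 h at 37 C; FRET substrate, 2 h, room temperature; fluorescence intensity.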

For assay [11], the target named is 5-hydroxytryptamine receptor 2A (Homo sapiens) (UniProt P28223). The assay is described as follows: 5-hydroxytryptamine receptor 2A (HTR2A) small molecule antagonists, cell-based qHTS assay (AID 1963586). Note: nearly all actives have a fitted effect of over 45% in size. Note: potency is the fitted concentration of half-maximal effect. The procedure, abridged:
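CHO cells stably expressing human HTR2A were plated for 18 h at 37 C, then loaded with calcium dye for 1 h. Compounds were preincubated 5 min at room temperature before DOI (4 nM solution) was added. Kinetic fluorescence was read for 3 min.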

For assay [12] the target is unchanged. The assay is described as follows: 5-hydroxytryptamine receptor 2A (HTR2A) small molecule agonists, cell-based qHTS assay (AID 1963587). Note: nearly all actives have a fitted effect of over 30% in size. Note: potency is the fitted concentration of half-maximal effect. In a few lines:
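Kinetic calcium-flux fluorescence (2 min, 1 sec intervals) after compound addition in agonist mode. HTR2A-CHO cells were cultured 18 h, then dye-loaded 1 h at 37 C.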

Assay [13] deals with Muscarinic acetylcholine receptor M1 (Homo sapiens) (UniProt P11229). Kind of assay: Cholinergic receptor muscarinic 1 (CHRM1) small molecule antagonists, cell-based qHTS assay (AID 1963588). Note: nearly all actives have a fitted effect of over 40% in size. Note: potency is the fitted concentration of half-maximal effect. The procedure, abridged:
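Compounds were tested at 15 concentrations in three independent runs. Dye-loaded CHRM1-CHO cells were exposed 5 min at room temperature before stimulation by acetylcholine added at 50nM. Intracellular calcium was read kinetically on FDSS for 3 min.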

Assay [14] has the same target. Kind of assay: Cholinergic receptor muscarinic 1 (CHRM1) small molecule agonists, cell-based qHTS assay (AID 1963589). Note: nearly all actives have a fitted effect of over 35% in size. The procedure, abridged: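 qHTS, 15-point titration, 3 independent runs: compounds pin-transferred onto dye-loaded CHRM1-CHO cells (human M1), calcium fluorescence followed every second to detect agonism.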
Assay [15] is described as follows: cAMP Responsive Elements (CRE) small molecule agonists, cell-based qHTS assay (AID 1963590). In a few lines: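 Quantitative HTS for CRE agonists: HEK 293T CRE-bla cells, overnight plating, 3 h compound incubation at 37 C/5% CO2, then 2 h room-temperature LiveBLAzer B/G FRET substrate loading.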
Assay [16] is described as follows: cAMP Responsive Elements (CRE) small molecule antagonists, cell-based qHTS assay (AID 1963591; active = well fitted inhibition curve with a large enough effect in the signal ratio in the repeat runs, not every such curve was filed as active; the % refers to the signal ratio). In a few lines: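 Fluorescence intensity from cleaved LiveBLAzer B/G substrate (2 h, room temperature) quantified CRE-bla activity in HEK 293T cells exposed 3 h to compound with 0.25 uM final NKH477.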
In assay [17] the target is Beta-2 adrenergic receptor (Homo sapiens) (UniProt P07550). The assay is described as follows: Adrenergic beta2 receptor (ADRB2) small molecule antagonists, cell-based qHTS assay (AID 1963592). Note: series mostly up to about 92 µM; nearly all actives have a fitted effect of over 50% in size. In a few lines:
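Assay format: CHO-ADRB2 cells, 18-20hr seeding at 37C/5% CO2, then compound plus 1nM isoproterenol agonist mix for 0.5hr RT. Homogeneous time-resolved fluorescence cAMP detection after 1hr, expressed as 665/615 nm ratio.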

The target of assay [18] is D(2) dopamine receptor (Homo sapiens) (UniProt P14416). The assay is described as follows: Dopamine D2 receptor (DRD2) small molecule agonists, cell-based qHTS assay (AID 1963594). Note: nearly all actives have a fitted effect of over 35% in size. In a few lines: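 cAMP accumulation in DRD2-HEK293 cells measured by HTRF after 1 h detection; compounds added 10 min before NKH477 (200nM […]) forskolin-analogue stimulation, 30 min at room temperature, with Ro20-1724 present at 0.1 mM final.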
D(2) dopamine receptor (Homo sapiens), sequence (P14416 whole entry, looked up): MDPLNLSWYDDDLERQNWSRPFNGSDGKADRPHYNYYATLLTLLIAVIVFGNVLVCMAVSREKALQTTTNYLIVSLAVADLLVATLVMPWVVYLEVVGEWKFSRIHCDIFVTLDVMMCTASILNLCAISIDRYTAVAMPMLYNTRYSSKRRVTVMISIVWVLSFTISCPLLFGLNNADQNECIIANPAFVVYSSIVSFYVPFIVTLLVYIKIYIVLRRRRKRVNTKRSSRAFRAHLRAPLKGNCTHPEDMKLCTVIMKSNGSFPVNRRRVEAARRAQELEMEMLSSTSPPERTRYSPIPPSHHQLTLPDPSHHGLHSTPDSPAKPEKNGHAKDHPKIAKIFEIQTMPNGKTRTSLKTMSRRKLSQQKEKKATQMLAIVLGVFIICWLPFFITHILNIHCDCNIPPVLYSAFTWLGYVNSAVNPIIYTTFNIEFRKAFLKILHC

For assay [19] the target is unchanged. Kind of assay: Dopamine D2 receptor (DRD2) small molecule antagonists, cell-based qHTS assay (AID 1963595; active = well fitted inhibition curve with a large enough effect in the signal ratio in the repeat runs, with a control signal flat; the % refers to the signal ratio). The procedure, abridged:
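HEK293 cells stably expressing DRD2 were preincubated with 0.1 mM Ro20-1724, then with compound for 10 min at room temperature. Cells were stimulated with 200 nM NKH477 plus 12 nM quinpirole for 30 min, and cAMP was read by HTRF.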

Assay [20] is described as follows: p53 small molecule agonists, cell-based qHTS assay: qHTS cell viability counter screen (AID 1963581). Note: nearly all actives have a fitted effect of over 45% in size. In a few lines:
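Multiplexed with the reporter read, a CellTiter-Glo step (30 min, room temperature) gauges ATP-based viability of HCT-116 p53RE-bla cells after 16 h compound incubation at 37 C.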

Muscarinic acetylcholine receptor M1 (Homo sapiens), sequence (P11229 whole entry, looked up): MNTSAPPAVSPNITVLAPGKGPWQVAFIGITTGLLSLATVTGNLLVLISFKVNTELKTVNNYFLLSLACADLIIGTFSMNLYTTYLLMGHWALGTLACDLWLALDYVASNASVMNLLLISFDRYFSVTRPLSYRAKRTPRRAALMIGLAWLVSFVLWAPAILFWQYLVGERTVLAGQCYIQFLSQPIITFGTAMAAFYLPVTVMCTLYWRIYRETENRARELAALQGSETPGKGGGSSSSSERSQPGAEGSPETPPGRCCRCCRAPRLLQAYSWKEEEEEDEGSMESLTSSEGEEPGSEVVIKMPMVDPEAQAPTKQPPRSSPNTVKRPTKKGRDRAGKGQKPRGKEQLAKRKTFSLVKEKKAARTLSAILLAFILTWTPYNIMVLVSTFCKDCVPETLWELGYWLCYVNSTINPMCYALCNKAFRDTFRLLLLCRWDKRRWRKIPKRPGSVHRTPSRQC
KiSS-1 receptor (Homo sapiens), sequence (Q969F8 whole entry, looked up): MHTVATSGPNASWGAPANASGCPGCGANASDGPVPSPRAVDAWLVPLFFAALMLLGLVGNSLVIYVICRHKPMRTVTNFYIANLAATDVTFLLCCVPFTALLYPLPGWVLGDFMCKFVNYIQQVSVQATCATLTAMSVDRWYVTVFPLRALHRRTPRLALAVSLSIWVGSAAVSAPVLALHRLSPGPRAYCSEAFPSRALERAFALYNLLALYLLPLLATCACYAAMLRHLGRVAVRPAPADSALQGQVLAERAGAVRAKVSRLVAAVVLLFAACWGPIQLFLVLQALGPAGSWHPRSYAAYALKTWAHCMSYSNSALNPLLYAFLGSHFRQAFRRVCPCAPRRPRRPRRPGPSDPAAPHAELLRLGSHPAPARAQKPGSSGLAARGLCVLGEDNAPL
5-hydroxytryptamine receptor 2A (Homo sapiens), sequence (P28223 whole entry, looked up): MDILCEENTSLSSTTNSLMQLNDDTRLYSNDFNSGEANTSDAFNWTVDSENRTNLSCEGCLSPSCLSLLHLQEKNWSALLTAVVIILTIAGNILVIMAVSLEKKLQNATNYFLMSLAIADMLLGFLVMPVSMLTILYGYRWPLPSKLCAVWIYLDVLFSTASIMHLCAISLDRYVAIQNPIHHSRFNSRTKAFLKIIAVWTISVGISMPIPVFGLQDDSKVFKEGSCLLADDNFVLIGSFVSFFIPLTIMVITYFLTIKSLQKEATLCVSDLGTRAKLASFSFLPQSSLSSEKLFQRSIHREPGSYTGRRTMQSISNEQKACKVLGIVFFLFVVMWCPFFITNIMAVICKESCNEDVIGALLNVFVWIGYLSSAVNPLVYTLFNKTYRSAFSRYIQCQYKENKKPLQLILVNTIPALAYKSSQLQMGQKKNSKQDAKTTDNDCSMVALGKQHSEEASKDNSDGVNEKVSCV
Beta-2 adrenergic receptor (Homo sapiens), sequence (P07550 whole entry, looked up): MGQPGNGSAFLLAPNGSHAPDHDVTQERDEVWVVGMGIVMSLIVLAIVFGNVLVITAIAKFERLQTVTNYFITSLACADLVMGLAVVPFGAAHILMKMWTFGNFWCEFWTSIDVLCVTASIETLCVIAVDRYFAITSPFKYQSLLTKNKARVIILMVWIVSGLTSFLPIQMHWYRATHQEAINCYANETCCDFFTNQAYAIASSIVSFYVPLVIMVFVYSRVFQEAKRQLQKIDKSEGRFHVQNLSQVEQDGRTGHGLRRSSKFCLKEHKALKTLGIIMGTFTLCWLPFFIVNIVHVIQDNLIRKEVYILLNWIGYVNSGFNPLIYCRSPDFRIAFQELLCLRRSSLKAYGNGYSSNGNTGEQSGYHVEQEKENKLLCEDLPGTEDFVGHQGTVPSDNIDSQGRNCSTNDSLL
Gonadotropin-releasing hormone receptor (Homo sapiens), sequence (P30968 whole entry, looked up): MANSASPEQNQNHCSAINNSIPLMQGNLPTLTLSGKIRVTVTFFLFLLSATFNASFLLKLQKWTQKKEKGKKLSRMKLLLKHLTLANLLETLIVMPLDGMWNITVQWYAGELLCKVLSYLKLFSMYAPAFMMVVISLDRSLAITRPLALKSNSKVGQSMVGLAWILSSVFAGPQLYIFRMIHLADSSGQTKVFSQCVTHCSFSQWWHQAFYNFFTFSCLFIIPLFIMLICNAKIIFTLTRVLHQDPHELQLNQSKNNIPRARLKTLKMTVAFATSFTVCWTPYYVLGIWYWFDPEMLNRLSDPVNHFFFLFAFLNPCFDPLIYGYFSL

With `c1ccc(N2CCNCC2)cc1`, the Potency entry in [1], in assay [2], in assay [3], in assay [4], in assay [5] and in assay [6] was “inactive” in each case. Moreover, the Potency result in assay [7], in assay [8], in assay [9], in [10], in [13] and in assay [14] was “inactive” in each case. The Potency entry in assay [15], in assay [16], in assay [17], in [18] and in [19] was “inactive” each time. Further, the Potency was 818 nM (active) in assay [11] and 601 nM (active) in assay [12].
Take `CC1CC(CC2CCC(N)C(C)C2)CCC1N` (configuration not stated): the Potency was 7.82 µM (active) in [1] and 6.04 µM (active) in assay [13]. Moreover, the Potency entry in [2], in assay [3], in [4], in assay [5], in assay [6] and in assay [7] was “inactive” each time. For the same molecule, the Potency result in [8], in [9], in assay [10], in assay [11], in assay [12] and in assay [14] was “inactive” throughout. Moreover, the Potency result in assay [15], in assay [16], in [17] and in [19] was “inactive” in each case.
`CCCCCCCCOC(=O)c1ccc(C(=O)OCCCCCCCC)c(C(=O)OCCCCCCCC)c1`: the Potency entry in assay [1], in assay [2], in [3], in assay [4], in [5] and in assay [6] was “inactive” each time. For the same molecule, the Potency result in [7], in [8], in assay [9], in assay [11], in assay [12] and in assay [13] was “inactive” in each case. Further, the Potency entry in assay [14], in assay [15], in assay [16], in assay [17] and in assay [18] was “inactive” throughout.
For `CN(C)c1ccc(C(=O)c2ccc(N(C)C)cc2)cc1`, the Potency result in [1], in assay [3], in [4], in [5], in assay [6] and in assay [7] was “inactive” in each case. Moreover, the Potency result in assay [8], in assay [9], in [11], in assay [12], in assay [13] and in assay [16] was “inactive” throughout. For the same molecule, the Potency entry in assay [17], in assay [18] and in assay [19] was “inactive” in each case. For the same molecule, the Potency in [2] was 67.9 µM (active) and 54.5 µM (active); in [10], 11.4 µM (active).
For `Nc1cnn(-c2ccccc2)c(=O)c1Cl`, the Potency result in assay [1], in assay [2], in assay [3], in [4], in assay [5] and in [6] was “inactive” throughout. Moreover, the Potency entry in assay [7], in assay [8], in assay [9], in assay [11], in assay [12] and in assay [13] was “inactive” in each case. Moreover, the Potency entry in [15], in [16], in assay [17] and in assay [18] was “inactive” each time.
With `NNC(=O)c1ccccc1`, the Potency entry in assay [1], in [3], in assay [4], in [5], in assay [6] and in assay [7] was “inactive” each time. Also, the Potency result in [20], in [10], in assay [11], in assay [12], in assay [13] and in assay [14] was “inactive” throughout. For the same molecule, the Potency entry in assay [15], in [16], in assay [17], in [18] and in assay [19] was “inactive” each time. In addition, the results for the Potency in assay [2] and in assay [8] were 56 µM (active) and 41.9 µM (active), respectively.
On to `CCCC1CCCCN1` (configuration not stated), for which the Potency result in assay [1], in assay [2], in assay [3], in [4], in assay [5] and in [6] was “inactive” each time. In addition, the Potency entry in [7], in [8], in assay [9], in [11], in assay [12] and in [13] was “inactive” in each case. The Potency entry in assay [14], in assay [15], in assay [16], in assay [17], in assay [18] and in [19] was “inactive” each time.
Turning to `CN(C)P(=O)(N(C)C)N(C)C`, the Potency entry in [1], in assay [2], in assay [3], in assay [4], in [5] and in assay [6] was “inactive” throughout. Further, the Potency result in assay [7], in [8], in [9], in assay [10], in assay [11] and in assay [12] was “inactive” each time. In addition, the Potency result in assay [13], in assay [15], in assay [16], in [17], in [18] and in assay [19] was “inactive” throughout.
